# According to the OligoGym collection:
# Target: RAB28
# Assay: pooled miR-30 sensor sort-seq; sequence = guide strand
# Conditions: shRNA
# Also: reference of the scale not given here.
row,Sequence,sensor-assay potency score (higher = more potent)
1,TTATTGTTCGCATATGCTCCAA,-0.667
2,TTTGATAATTTGTAATATCATA,-1.64
3,TATTGTTCGCATATGCTCCAAA,-0.803
4,TTTGTTTGTACTGTTTCCCAAA,-0.914
5,TAGTTAAGGAGGTCTTCCCGGA,-0.69
6,ATTTGTAATATCATATACCAAG,-1.51
7,TTGAAGGGTAACATTCAAGTTT,-0.65
8,TTAACAGTCCTTGACATAGGTT,-0.695
9,TAACAGTCCTTGACATAGGTTC,-0.143
10,TATTTATCCAACATTTTGCCTC,-0.421
11,TTATCCAACATTTTGCCTCCTA,0.54

# Target: RAB3D
# Assay: as above
# Conditions: shRNA
row,Sequence,sensor-assay potency score (higher = more potent)
1,TTGGAATCCAGAAAGTTCGTGG,0.567
2,TATCAGTAGCAGTTTGAACATA,-1.09
3,TGAACCATCTTCCACCAGCTTG,-1.09
4,TTCTGATCTGCTGCATCCCGTG,-1.02
5,TAAGCTAGAAGGCACCACGGAT,-0.984
6,TTGACCTTGAAATCGATGCCCA,-0.115
7,TTGATGTTCTCCTTGGCACTGG,-0.145
8,TTGCTGCCTGAGCTGGAGCTGG,-1.52
9,TTGAACATATAGTCGAAGTTCT,0.33
10,TTCACATTGATGTTCTCCTTGG,-0.53
11,TATAGTCGAAGTTCTGATCTGC,0.851
12,TAGCAGTTTGAACATATAGTCG,-0.969

# Target: RAB3GAP2
# Assay: as above
# Conditions: shRNA
row,Sequence,sensor-assay potency score (higher = more potent)
1,TTGACTGACAGACTCATAGAGT,-0.525
2,TAAAACACAATCTTGGAGCCAG,0.291
3,TTAATTGACTGACAGACTCATA,-0.923
4,TTACAGGCAACACACCATCTTT,-1.36
5,TTCAGTGTTTTGAAGGTCCTGG,-0.334
6,TTTATTCCACTGAACAACGTAC,-0.27
7,TTTGCTGTGAAGCAGAGTCTGA,-0.886
8,TTCAAGTGTTCTATTGACCTAA,0.6
9,TATGAGACAATCCTCCAGCTGT,-0.612
10,TTCTGTGGGATCTTTGACCTTT,0.671
11,TTATTTACTAGTTTAGCTGTTG,0.0265

# Target: RABGEF1
# Assay: as above
# Conditions: shRNA
row,Sequence,sensor-assay potency score (higher = more potent)
1,TTTCAGAGTCAATAGCTGCTAA,-0.257
2,TTAGTTACATTCTAGATCCCAA,0.187
3,TTTCTTGCACAGGAGATCCGAT,-0.404
4,TTGGCTTCATTCATGATCCTTT,0.202
5,TTCTTTTCTTCAAACTTGGAGA,-0.783
